# Results as given in PubChem BioAssay.
# Activity calls are given as the source filed them.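 How the source made its calls, unless noted: active means inhibition above 20% together with a positive visual image hit; inconclusive means visual image hit but inhibition not above 20%; inactive means no visual image hit.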
# Legend:
# [1] = inhibitors of TNFa-induced NFkB p65 translocation, primary screen, imaging, HUVEC, MLSMR starter and 10KST1 sets (AID 438); conditions: HUVEC TNFa-induced p65 nuclear translocation; cell count: measured here: nuclei count (cytotoxicity indicator), at 2.08 µM; inhibition: at 2 µM, stronger effect = higher value, 0% TNFa-plus-vehicle, 100% no-TNFa wells;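 further: compound added about 3h40 before a 20 min TNFalpha stimulation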;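 on inhibition: signal is the nuclear over cytoplasmic p65 intensity ratio per well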
# [2] = inhibitors of mutant huntingtin aggregation, primary screen, imaging, exon1htt(103Q)mCFP cells, high-content imaging (AID 483;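 active means visual image review flags a hit and inhibition of aggregation exceeds 20%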;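 further: compound exposure lasted 3 days before fixation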;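 on nuclei count: percent of the per-plate median nuclei count of sample wells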); conditions: exon1htt(103Q)mCFP cell line, aggregate imaging, at 2 µM; inhibition of aggregation: stronger effect = higher value; nuclei count: measured here: cell count, toxicity
# [3] = inhibitors of E-selectin induction by TNFa, primary screen, imaging, HUVEC, immunofluorescence, MLSMR starter and 10KST1 sets (AID 487;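 active means visually confirmed hit in the image check and inhibition above 20%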;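 on inhibition: signal is fraction of cell area covered by stained E-selectin grains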;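 on nuclei count: 100% = median nuclei count of all wells on the same plate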); conditions: HUVEC TNFalpha-induced E-selectin immunofluorescence imaging, at 2 µM; inhibition: stronger effect = higher value; nuclei count: measured here: cell number, toxicity
# [4] = target: Voltage-gated potassium channel subunit beta-2 (Rattus norvegicus) (UniProt P62483); assay: KvBeta enzyme negative modulators, primary screen, biochemical, NADPH fluorescence (AID 622;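 active means fluorescence slope higher than the sample average by over 3 SD, cut at about -0.22 in these data, passing the limit was not always enough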;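 further: slope of raw intensity against log time taken from 70 to 1610 s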); conditions: recombinant KvBeta, 4-cyanobenzaldehyde reduction, at 10 µM, stronger effect = higher value
# Voltage-gated potassium channel subunit beta-2 (Rattus norvegicus), sequence (P62483 whole entry, looked up): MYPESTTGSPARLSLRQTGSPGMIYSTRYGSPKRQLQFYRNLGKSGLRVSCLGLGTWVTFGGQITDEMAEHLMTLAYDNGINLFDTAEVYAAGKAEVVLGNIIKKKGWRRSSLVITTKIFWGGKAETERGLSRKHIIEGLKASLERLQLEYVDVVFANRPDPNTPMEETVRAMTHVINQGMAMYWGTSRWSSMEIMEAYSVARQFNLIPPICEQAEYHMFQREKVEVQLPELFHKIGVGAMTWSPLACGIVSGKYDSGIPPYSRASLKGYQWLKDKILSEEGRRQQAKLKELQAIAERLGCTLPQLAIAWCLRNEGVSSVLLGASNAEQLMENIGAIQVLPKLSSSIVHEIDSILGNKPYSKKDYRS
# [5] = target: Voltage-gated potassium channel subunit beta-2 (Rattus norvegicus) (UniProt P62483); assay: KvBeta positive modulators, primary screen, biochemical, NADPH fluorescence (AID 623;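 active means NADPH fluorescence slope more negative than the mean of all samples by about 3 SD, 99.7% confidence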;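 further: fluorescence intensity change per second fitted from 20 to 320 s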); conditions: Recombinant KvBeta, NADPH fluorescence decrease slope, 10 min; at 10 µM; stronger effect = lower value
# [6] = target: Alpha-2C adrenergic receptor (Homo sapiens) (UniProt P18825); assay: modulators of alpha2C/GIRK thallium flux, primary screen, cell-based, HEK293 alpha2C/GIRK1/2 (AID 624;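 active means fluorescence slope after compound addition differing from the mean of all screened samples at 99.7% confidence, in either direction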;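 further: slope of fluorescence ratio to pre-addition baseline per second over 15 to 24 s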); conditions: thallium flux BTC fluorescence, at 10 µM, actives lie on both sides
# Alpha-2C adrenergic receptor (Homo sapiens), sequence (P18825 whole entry, looked up): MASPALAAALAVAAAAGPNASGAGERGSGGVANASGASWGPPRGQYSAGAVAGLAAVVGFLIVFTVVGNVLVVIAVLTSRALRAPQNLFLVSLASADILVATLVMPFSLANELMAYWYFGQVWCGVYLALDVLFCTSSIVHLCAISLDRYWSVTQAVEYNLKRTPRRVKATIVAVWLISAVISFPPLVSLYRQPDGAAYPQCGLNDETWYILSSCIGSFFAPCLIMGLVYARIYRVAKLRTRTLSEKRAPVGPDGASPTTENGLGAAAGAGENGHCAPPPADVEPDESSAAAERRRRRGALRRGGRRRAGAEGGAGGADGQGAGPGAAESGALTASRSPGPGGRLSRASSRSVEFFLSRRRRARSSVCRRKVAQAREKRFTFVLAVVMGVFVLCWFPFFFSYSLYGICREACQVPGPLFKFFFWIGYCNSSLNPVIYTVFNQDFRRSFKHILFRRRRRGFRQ
# [7] = inhibitors of Sendai virus-induced IRF3 signaling, primary screen, TLR/RLR signaling modifier project, cell-based, Sendai virus stimulus, luciferase, 10K MLSCN set (AID 602276;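 active means inhibition at or above 50% at 10 µM; inactive means inhibition below 50%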;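 further: firefly luciferase from ISG56 promoter only with Renilla not read in this screen; 0% = Sendai virus plus DMSO and 100% = medium plus DMSO without virus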); conditions: HEK293 RL24 IRF3 luciferase reporter, at 10 µM, stronger effect = higher value
# [8] = inhibitors of poly I:C-induced TLR3 signaling, primary screen, cell-based, poly I:C stimulus, luciferase, 10K MLSCN set (AID 602277;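 active means inhibition of the reporter signal at or above 50%; inactive means inhibition below 50%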); conditions: HEK293-TLR3 RL24 IRF3 luciferase reporter, at 10 µM, stronger effect = higher value
Structure (SMILES),cell count [1],inhibition [1],inhibition of aggregation [2],nuclei count [2] [%],inhibition [3],nuclei count [3] [%],fluorescence slope [4],NADPH fluorescence slope [5],slope [6],inhibition [7],inhibition [8]
CCn1c(Cc2ccccc2)nnc1SCC(=O)Nc1cc(C)on1,629,-3.3% (inactive),5.6% (inactive),102,-15.6% (inactive),112,-0.513 (inactive),-3.3e-05 (inactive),0.0074 (inactive),-8.42% (inactive),23% (inactive)
Cc1nnc2c3ccccc3c(-c3ccccc3)nn12,481,-4.4% (inactive),-5.8% (inactive),92.4,-3.3% (inactive),108,-0.301 (inactive),-4.7e-05 (inactive),0.00584 (inactive),68% (active),61.1% (active)
COc1ccc(CNC(=O)c2nnn(Cc3ccc(OC)cc3)c2N)cc1,649,2.8% (inactive),-8.9% (inactive),84.9,-6.7% (inactive),92.2,-0.624 (inactive),-2.4e-05 (inactive),0.00639 (inactive),12.2% (inactive),22.1% (inactive)
Cc1ccc(NC(=O)C2CCCN2S(=O)(=O)c2cccc3cccnc23)cc1F (stereo not drawn),577,-1.1% (inactive),3.5% (inactive),71.6,-56.2% (inactive),100,-0.55 (inactive),-3.9e-05 (inactive),0.00633 (inactive),9.99% (inactive),33.6% (inactive)
CCOC(=O)c1cc2sc(C)cc2n1CC(=O)Nc1cccc(C)c1C,556,7.5% (inactive),23.7% (inactive),109,-44.9% (inactive),116,-0.342 (inactive),-3.2e-05 (inactive),0.00758 (inactive),-2.4% (inactive),12.7% (inactive)
COc1ccc(-n2c(Cc3cccn3C)nnc2SCC(=O)Nc2ccc(Cl)cc2)cc1,678,-5.8% (inactive),8.1% (inactive),85,-22.9% (inactive),119,-0.567 (inactive),-5e-06 (inactive),0.0052 (inactive),11.4% (inactive),23.2% (inactive)
CC(=O)N1CCN(c2ccc(N=Cc3c(O)n(Cc4ccccc4)c(=O)[nH]c3=O)cc2)CC1,344,6.8% (inactive),-13.5% (inactive),102,-9.7% (inactive),105,-0.525 (inactive),1.9e-05 (inactive),0.00469 (inactive),14.1% (inactive),22.9% (inactive)
COc1ccc(NC(=O)CSc2nnc(-c3ccccc3)n2N)cc1,438,0% (inactive),4.9% (inactive),103,-13.6% (inactive),114,-0.38 (inactive),9.8e-06 (inactive),0.00577 (inactive),15.8% (inactive),24% (inactive)
O=C(Nc1ccc(Cl)cc1C(=O)O)c1ccc2c(c1)C(=O)N(Cc1ccco1)C2=O,366,0.3% (inactive),-2.8% (inactive),105,-34.4% (inactive),119,-0.493 (inactive),-4.3e-05 (inactive),0.00498 (inactive),23.5% (inactive),28.2% (inactive)
COc1cc(C(=O)Nc2ccc(-n3cnnn3)c(C)c2)cc(OC)c1OC,302,5.8% (inactive),11.6% (inactive),90,-94.5% (inactive),149,-0.617 (inactive),3e-06 (inactive),0.00564 (inactive),-0.467% (inactive),20.8% (inactive)
Cc1ccc(N(C(C)C(=O)Nc2ccc(S(=O)(=O)N3CCOCC3)cc2)S(C)(=O)=O)cc1 (stereo not drawn),522,-7.3% (inactive),23.8% (inactive),68.3,-0.3% (inactive),92.3,-0.518 (inactive),-1.3e-05 (inactive),0.00486 (inactive),5.72% (inactive),10.8% (inactive)
O=S(=O)(c1ccc(Br)s1)N1CCN(c2ccccc2)CC1,660,6.3% (inactive),0.1% (inactive),90.2,14.4% (inactive),102,-0.289 (inactive),-3e-05 (inactive),0.00522 (inactive),10.7% (inactive),13.7% (inactive)
CC1CCN(CCn2c(=S)[nH]c3ncccc3c2=O)CC1,508,7.1% (inactive),-13.9% (inactive),115,-9.3% (inactive),105,-0.411 (inactive),-3.5e-05 (inactive),0.00346 (inactive),10.2% (inactive),26.9% (inactive)
C=CCn1c(SCC(=O)NCCCC)nc2scc(-c3ccco3)c2c1=O,650,-6.7% (inactive),2.2% (inactive),120,-4.2% (inactive),99.8,-0.444 (inactive),-3.5e-05 (inactive),0.00561 (inactive),19.3% (inactive),28.9% (inactive)
CCN1CCN(C(c2cccs2)C(C)NC(=O)c2ccccc2)CC1 (stereo not drawn),528,-0.3% (inactive),-7.7% (inactive),102,-20.1% (inactive),128,-0.59 (inactive),-3.6e-05 (inactive),0.00664 (inactive),8.51% (inactive),39.8% (inactive)
CCCCOc1ccc(C2C3CN(C(=O)OCC)CC=C3C(C#N)=C(N)C2(C#N)C#N)cc1OC (stereo not drawn),645,-26.7% (inactive),-9.8% (inactive),106,-44.7% (inactive),115,-0.476 (inactive),-2.9e-05 (inactive),0.0065 (inactive),14.6% (inactive),19.7% (inactive)
Cc1ccc(NC(=O)c2ccco2)cc1NC(=O)CSc1nnc(-c2cccs2)n1C,379,-5.5% (inactive),16.8% (inactive),89.1,24.1% (inactive),98.1,-0.394 (inactive),-5.8e-05 (inactive),0.00449 (inactive),10.8% (inactive),14.1% (inactive)
O=C(O)C1CC=CCC1C(=O)Nc1cccc(C(=O)N2CCCCC2)c1 (stereo not drawn),419,6.1% (inactive),-11.9% (inactive),109,-158% (inactive),115,-0.427 (inactive),-4.3e-05 (inactive),0.00595 (inactive),0.562% (inactive),-0.512% (inactive)
O=C(NCCN1C(=O)C2C3C=CC(C3)C2C1=O)N1CCCCC1 (stereo not drawn),584,-7.6% (inactive),0.9% (inactive),104,3.5% (inactive),99.5,-0.604 (inactive),-3.7e-05 (inactive),0.00723 (inactive),-6.07% (inactive),20.6% (inactive)
COc1ccccc1S(=O)(=O)Cc1ccc(C(=O)N2CCN(c3ccc(C)cc3)C(C)C2)o1 (stereo not drawn),566,6.1% (inactive),-8.4% (inactive),117,-2.9% (inactive),91.7,-0.527 (inactive),-2.9e-05 (inactive),0.00593 (inactive),16.6% (inactive),22.5% (inactive)
CC(=O)CCc1c(C)[nH]c2ccccc2c1=O,360,9.1% (inactive),-8.9% (inactive),123,-3.8% (inactive),102,-0.523 (inactive),6.6e-05 (inactive),0.00588 (inactive),-9.69% (inactive),-2.97% (inactive)
CCn1nc(C(=O)OCC(=O)N2CCc3ccccc32)c2ccccc2c1=O,301,-8.8% (inactive),4.1% (inactive),68.3,25.7% (inactive),96.8,-0.297 (inactive),2.7e-05 (inactive),0.00506 (inactive),-3.24% (inactive),13.2% (inactive)
CC1CN(c2ccc(Oc3ccccc3)cc2)c2nc3c(c(=O)n(CC(N)=O)c(=O)n3C)n2C1 (stereo not drawn),706,-12.4% (inactive),4.2% (inactive),106,-15.8% (inactive),93.4,-0.546 (inactive),-6.5e-05 (inactive),0.00659 (inactive),9.73% (inactive),22.4% (inactive)
COC(=O)[C@H](C)NC(=O)Nc1cccc(C(F)(F)F)c1,483,-2.7% (inactive),29.8% (inactive),85.5,-98.7% (inactive),109,-0.537 (inactive),2.9e-05 (inactive),0.00446 (inactive),-11.9% (inactive),-5.94% (inactive)
COc1cccc(C2C(C(=O)c3ccc(C)o3)=C(O)C(=O)N2CCCN(C)C)c1 (stereo not drawn),239,-10.9% (inactive),45.3% (active),83.9,-110% (inactive),111,-0.592 (inactive),-5.1e-05 (inactive),0.00639 (inactive),10.4% (inactive),15.6% (inactive)
Cc1noc(/C=C/N(C)C)c1S(=O)(=O)N1CCCC(C(=O)N2CCc3ccccc32)C1 (stereo not drawn),620,-4% (inactive),-4.7% (inactive),86.6,-16.5% (inactive),95.3,-0.537 (inactive),-5.3e-05 (inactive),0.00689 (inactive),11.8% (inactive),45.3% (inactive)
O=C1C2CC=C(Cl)CC2C(=O)N1c1ncn[nH]1 (stereo not drawn),329,5.5% (inactive),7.6% (inactive),98.3,-62.1% (inactive),113,-0.483 (inactive),-5.8e-05 (inactive),0.00499 (inactive),12.6% (inactive),14% (inactive)
Cc1cc(NC(=O)COC(=O)C2COc3ccccc3O2)no1 (stereo not drawn),734,-5.3% (inactive),-24.5% (inactive),106,-15.9% (inactive),103,-0.407 (inactive),-7.6e-05 (inactive),0.00343 (inactive),7.14% (inactive),12.6% (inactive)
